A selection: hits, their analogues and other compounds. The true share with any hit is near 11%.
G9a inh – blocks human histone lysine methyltransferase G9a. G9a H3K9 monomethylation, AlphaScreen, 2 h. Potency, µM (doses to about 102 µM), most hits filed as inhibitors. hit rate 8.8% among 350,000. AID 504332; further: nearly all actives have a fitted effect of over 75% in size
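Using a bead-based AlphaScreen, monomethylated H3K9 product from 2 h room-temperature reactions (G9a 20 nM, peptide 500 nM, SAM 20 uM) was detected with 0.5 ug/mL rabbit anti-H3K9me1 antibody.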
L3MBTL1 block – L3MBTL1 (human) inhibition | AlphaScreen L3MBTL1–H3K9me1 peptide binding | hit rate 0.66% among 230,000 | Q9Y468 | Potency, µM (highest dose often 57.1 µM), most hits filed as inhibitors; further: nearly all actives have a fitted effect of over 60% in size
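Displacement of a biotinylated histone H3(1-15) peptide monomethylated at Lys9 (75 nM) from L3MBTL1 (50 nM) was measured by AlphaScreen after a 30 min room-temperature compound incubation; cefsulodin titration served as intraplate control.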
JMJD2A Tudor inh – JMJD2A Tudor domain (human) inhibition; AlphaScreen JMJD2A-Tudor / H3K4me3 peptide binding; hit rate 4.4% among 390,000; Potency, µM (series often up to 114 µM), actives largely listed as inhibitors; O75164; AID 504339; further: nearly all actives have a fitted effect of over 50% in size
HP1b chromo inh – inhibitors of HP1-beta chromodomain binding to methylated histone tails | P83916 | AlphaScreen HP1-beta / biotin-H3K9me3 peptide binding | Potency, µM (titrated, usually from 114 µM), actives largely listed as inhibitors | hit rate 0.56% among 390,000; further: nearly all actives have a fitted effect of over 70% in size
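AlphaScreen: HP1-beta (50 nM) preformed 30 min with biotin-H3(1-18)K9me3 peptide (50 nM) in PBS pH 7.4, 0.01% Tween-20. Compound added for 30 min at RT, then streptavidin donor/nickel chelate acceptor beads (10 ug/mL) for 30 min.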
BAZ2B block – inhibitors of human BAZ2B bromodomain | Q9UIF8 | AlphaScreen BAZ2B-H3K14Ac peptide displacement | Potency, µM (top dose mostly 114 µM), usual class: inhibitors | hit rate 4.4% among 360,000; further: nearly all actives have a fitted effect of over 60% in size
Target sequence (Q9UIF8 whole entry, looked up): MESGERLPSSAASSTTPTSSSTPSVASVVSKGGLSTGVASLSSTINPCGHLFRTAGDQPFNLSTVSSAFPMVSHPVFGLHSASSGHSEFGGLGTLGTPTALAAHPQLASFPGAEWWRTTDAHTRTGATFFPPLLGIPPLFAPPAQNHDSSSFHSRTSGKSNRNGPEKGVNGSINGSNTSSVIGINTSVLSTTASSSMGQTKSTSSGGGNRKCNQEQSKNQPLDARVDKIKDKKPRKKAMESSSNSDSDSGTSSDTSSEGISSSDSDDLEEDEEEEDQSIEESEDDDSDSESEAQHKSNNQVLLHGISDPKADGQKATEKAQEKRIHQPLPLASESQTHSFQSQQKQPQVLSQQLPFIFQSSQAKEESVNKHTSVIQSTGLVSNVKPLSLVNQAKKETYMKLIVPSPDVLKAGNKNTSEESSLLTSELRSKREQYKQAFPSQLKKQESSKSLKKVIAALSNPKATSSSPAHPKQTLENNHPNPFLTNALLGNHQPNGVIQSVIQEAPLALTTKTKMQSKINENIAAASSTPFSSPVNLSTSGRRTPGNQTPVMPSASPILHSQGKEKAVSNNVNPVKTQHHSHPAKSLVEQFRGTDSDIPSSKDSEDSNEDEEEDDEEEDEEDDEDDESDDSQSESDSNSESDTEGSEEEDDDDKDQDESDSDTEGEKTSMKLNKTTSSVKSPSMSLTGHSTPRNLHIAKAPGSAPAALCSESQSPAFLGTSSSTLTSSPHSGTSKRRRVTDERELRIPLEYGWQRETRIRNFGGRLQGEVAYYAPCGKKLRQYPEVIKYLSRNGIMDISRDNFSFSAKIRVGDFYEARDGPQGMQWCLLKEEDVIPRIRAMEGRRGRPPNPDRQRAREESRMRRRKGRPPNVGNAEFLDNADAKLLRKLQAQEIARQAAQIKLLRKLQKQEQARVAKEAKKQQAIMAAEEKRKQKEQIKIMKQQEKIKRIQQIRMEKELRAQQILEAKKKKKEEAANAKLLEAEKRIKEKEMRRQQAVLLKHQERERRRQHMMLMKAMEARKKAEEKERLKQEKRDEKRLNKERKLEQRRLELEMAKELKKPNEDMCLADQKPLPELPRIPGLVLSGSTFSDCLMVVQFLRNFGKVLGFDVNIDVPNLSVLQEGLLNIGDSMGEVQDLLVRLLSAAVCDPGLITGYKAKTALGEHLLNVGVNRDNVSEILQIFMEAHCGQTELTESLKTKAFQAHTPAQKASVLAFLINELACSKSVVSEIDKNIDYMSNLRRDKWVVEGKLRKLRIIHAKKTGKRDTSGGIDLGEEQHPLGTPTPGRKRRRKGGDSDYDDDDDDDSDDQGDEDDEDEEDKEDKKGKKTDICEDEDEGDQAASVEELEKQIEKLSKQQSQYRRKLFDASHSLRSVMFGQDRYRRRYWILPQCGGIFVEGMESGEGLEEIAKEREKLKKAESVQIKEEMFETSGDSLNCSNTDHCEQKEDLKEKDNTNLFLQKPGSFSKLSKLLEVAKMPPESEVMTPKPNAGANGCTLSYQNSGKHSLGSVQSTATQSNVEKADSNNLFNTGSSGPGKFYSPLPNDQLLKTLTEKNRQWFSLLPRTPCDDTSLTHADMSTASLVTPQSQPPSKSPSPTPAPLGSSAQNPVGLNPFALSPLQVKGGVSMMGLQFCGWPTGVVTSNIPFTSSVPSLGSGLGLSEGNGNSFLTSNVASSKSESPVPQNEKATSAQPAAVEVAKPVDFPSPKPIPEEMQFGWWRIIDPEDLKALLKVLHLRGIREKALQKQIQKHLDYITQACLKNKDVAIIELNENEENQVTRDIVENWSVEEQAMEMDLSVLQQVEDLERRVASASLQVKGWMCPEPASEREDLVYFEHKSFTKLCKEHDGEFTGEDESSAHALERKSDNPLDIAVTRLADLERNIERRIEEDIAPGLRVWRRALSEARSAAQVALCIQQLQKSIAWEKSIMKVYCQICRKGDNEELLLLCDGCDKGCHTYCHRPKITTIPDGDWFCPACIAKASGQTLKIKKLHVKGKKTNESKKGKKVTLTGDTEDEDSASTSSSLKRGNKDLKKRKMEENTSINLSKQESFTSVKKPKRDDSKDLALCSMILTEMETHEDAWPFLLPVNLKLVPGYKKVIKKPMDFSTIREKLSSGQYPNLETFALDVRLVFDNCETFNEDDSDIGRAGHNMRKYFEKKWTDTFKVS
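Complex of BAZ2B and biotin-H3K14Ac (50 nM apiece) forms over 30 min at RT, then faces library compounds up to 110 uM for another 30 min; AlphaScreen beads added, 20 min dark incubation, luminescence read.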
Each line names hits and unclear results; the compound was inactive in the other large screens. The call rests on the fitted dose curve; in most records, active means well fitted inhibition curve with a large enough effect; inconclusive means small, poorly fitted or top-dose-only effect; inactive means no such curve, though single readings can be large or run the other way.

CC1CCc2c(c3ccccc3n2C(=O)CCl)C1 (stereo unspecified)	JMJD2A Tudor inh inconclusive, BAZ2B block 79.4µM
COc1cc(/C=N\NC(=O)CC#N)ccc1OC/C=C/c1ccccc1	JMJD2A Tudor inh 79µM, BAZ2B block 56µM (no result: L3MBTL1 block)
C=CCN1C(=O)c2ccc(C(=O)N(C)CC(=O)Nc3c(C)cccc3C)cc2C1=O	G9a inh 50µM
CC1CCCN(CCC(=O)c2ccc(Br)cc2)C1 (stereo unspecified)	G9a inh inconclusive
COc1cc2ncc3c(-c4ccccc4)nn(CC(=O)NC4CCCCC4)c3c2cc1OC	none (no result: L3MBTL1 block)
CC1CCN(S(=O)(=O)c2ccc3c(ccc(=O)n3CC(=O)Nc3ccc(C(C)C)cc3)c2)CC1	none (no result: L3MBTL1 block)
COc1ccc(C(c2c(O)nc(SC)n(C)c2=O)c2c(O)nc(SC)n(C)c2=O)cc1O	G9a inh 16µM
COc1ccc(OC)c(C(=O)NC(CC(N)=O)c2ccc(NCc3ccc(F)c(F)c3)c([N+](=O)[O-])c2)c1 (stereo unspecified)	G9a inh 89µM, JMJD2A Tudor inh inconclusive, BAZ2B block 45µM
O=C(/C=C/c1ccco1)Nc1ccc(-c2nc3ccccc3[nH]2)cc1	G9a inh 40µM, BAZ2B block inconclusive
Cn1cc([N+](=O)[O-])c(C(=O)Nc2cc(Oc3cccnc3)cc([N+](=O)[O-])c2)n1	G9a inh 45µM, BAZ2B block inconclusive
N#Cc1c2n(c(=S)n(-c3ccc(OC(F)F)cc3)c1=O)CCCCC2	none (no result: L3MBTL1 block)
COC(=O)c1ccc(N2C(=O)CC(SCCN)C2=O)cc1 (stereo unspecified)	G9a inh 14µM, JMJD2A Tudor inh inconclusive
O=C(O)c1ccc(CNC(=S)Nc2ccccc2)cc1	none
COc1ccccc1C1C(C#N)=C(N)Oc2cc(C)n(Cc3ccccn3)c(=O)c21 (stereo unspecified)	G9a inh 35µM, BAZ2B block inconclusive (no result: L3MBTL1 block)
CCOc1ccc2nc(SC3CC(=O)N(c4ccccc4)C3=O)sc2c1 (stereo unspecified)	G9a inh inconclusive, JMJD2A Tudor inh inconclusive
CC1CCCCC12NC(=S)N(c1ccccc1)N2 (stereo unspecified)	JMJD2A Tudor inh 11µM, HP1b chromo inh inconclusive (no result: G9a inh)
CSc1ccccc1C(=O)NCC1CCCO1 (stereo unspecified)	none (no result: L3MBTL1 block)
CCOc1ccccc1CNc1ncnc2onc(-c3ccc(F)cc3)c12	none (no result: L3MBTL1 block)
COc1ccc2sc(N(CCCN(C)C)C(=O)c3ccc(S(=O)(=O)N4CCc5ccccc5C4)cc3)nc2c1	G9a inh 32µM, JMJD2A Tudor inh 56µM
Cc1cc(C)cc(NC(=O)c2ccc3c(O)c(S(=O)(=O)c4ccccc4)c(=O)[nH]c3c2)c1	none (no result: L3MBTL1 block)
CCN(CCCNC(=O)CNC(=O)Cn1cnc2ccccc2c1=O)c1ccccc1	G9a inh 2.2µM (no result: L3MBTL1 block)
Cn1c(=O)c2c(-c3ccccc3)n3c(c2n(C)c1=O)C(c1cccc([N+](=O)[O-])c1)Nc1ccccc1-3 (stereo unspecified)	none (no result: L3MBTL1 block)
O=C(Nc1nccs1)c1ccc2nccnc2c1	JMJD2A Tudor inh 79µM
O=C(/C=C/c1ccccc1)NC(=S)NNC(=O)Cc1cccs1	G9a inh inconclusive
CCCn1c2ccccc2c2nnc(SCCN3CCOCC3)nc21	G9a inh inconclusive (no result: L3MBTL1 block)
CC1CC(C)(C)N(C(=O)CN2CCN(C)CC2)c2ccccc21 (stereo unspecified)	JMJD2A Tudor inh 20µM, HP1b chromo inh inconclusive, BAZ2B block 25.1µM (no result: G9a inh)
O=C(O)CCCN1C(=O)/C(=C\c2ccccc2OCc2ccccc2)SC1=S	G9a inh 40µM, JMJD2A Tudor inh 56µM, HP1b chromo inh inconclusive, BAZ2B block 50µM (no result: L3MBTL1 block)
CCCCC(=O)OCc1c(-c2ccccc2)ncc2ccccc12	none
COc1ccc(CCN(C)C/C=C/c2ccccc2[N+](=O)[O-])cc1OC	JMJD2A Tudor inh 22.4µM, BAZ2B block inconclusive (no result: G9a inh)
Cc1ccccc1CCNC(=O)C1CCN(S(=O)(=O)c2ccc(-n3cnnn3)cc2)CC1	none (no result: L3MBTL1 block)
O=C(CC1N=C2c3ccccc3N=C(SCc3cccc(Cl)c3)N2C1=O)NC1CCCCC1 (stereo unspecified)	none (no result: L3MBTL1 block)
Oc1ccc(Cl)cc1C1C=C(c2ccc3c(c2)OCO3)NC(c2ccc(Br)cc2)N1 (stereo unspecified)	none (no result: G9a inh, L3MBTL1 block, BAZ2B block)
CCOc1ccc(CN2CCN(c3ncnc4scc(-c5ccccc5)c34)CC2)cc1	JMJD2A Tudor inh inconclusive (no result: L3MBTL1 block)
O=C(CSc1nnc(SCc2cccc3ccccc23)s1)Nc1ccc(C(=O)O)cc1	G9a inh inconclusive, JMJD2A Tudor inh 13µM, HP1b chromo inh inconclusive, BAZ2B block inconclusive
Cc1ccsc1/C=N/n1c(-c2ccccc2)n[nH]c1=S	G9a inh 1.78µM, JMJD2A Tudor inh 28.2µM

Screening data: PubChem, National Center for Advancing Translational Sciences (NCATS)
